Active and inactive are the calls of the source. How the calls were made is not given here.

For the assay, the target named is Pantothenate synthetase (Mycobacterium tuberculosis (strain ATCC 25618 / H37Rv)) (UniProt P9WIL5). Description: Coupled enzyme confirmation of inhibitors against recombinant Mtb PanC (AID 375).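 Further: 0% = full reaction with vehicle and 100% = no enzyme background.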 Conditions: coupled enzyme assay; at 10 µM, active compounds read high.
Sequence of Pantothenate synthetase (Mycobacterium tuberculosis (strain ATCC 25618 / H37Rv)) (P9WIL5 whole entry, looked up): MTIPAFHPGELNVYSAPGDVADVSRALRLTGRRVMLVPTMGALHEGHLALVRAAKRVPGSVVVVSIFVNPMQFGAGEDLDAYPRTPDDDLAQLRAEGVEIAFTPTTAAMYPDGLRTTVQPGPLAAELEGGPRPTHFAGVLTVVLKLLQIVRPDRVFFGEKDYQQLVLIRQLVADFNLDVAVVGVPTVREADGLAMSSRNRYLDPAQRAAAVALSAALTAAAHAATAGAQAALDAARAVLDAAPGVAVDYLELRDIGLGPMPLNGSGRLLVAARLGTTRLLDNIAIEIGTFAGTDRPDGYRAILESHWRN
For orientation: inhibition means the share of the control response that was lost under treatment. On to `CCOC(=O)N1CCN(c2cc(=O)n(-c3ccccc3Cl)c(=O)[nH]2)CC1`, for which the inhibition is 0% (inactive).

Regarding `Cc1cc(C)n(CC2CC(=O)N(c3ccc(Cl)c(Cl)c3)C2=O)n1` (stereo not given), the inhibition was 0% (inactive).

As to `CCn1nnnc1SCC(=O)Nc1nnc(C(C)C)s1`, the inhibition was 3% (inactive).

Consider `O=C(CN(C(=O)CCNC(=O)c1ccco1)c1ccccc1)NC1CCCC1`, for which the inhibition is 2% (inactive).

For the compound `Cn1c(=O)oc2cc(S(=O)(=O)N3CCC(C(=O)Nc4ccc(OC(F)(F)F)cc4)CC3)ccc21`, the inhibition is 0% (inactive).

With `COc1c(S(=O)(=O)n2nc(C)cc2C)ccc(Cl)c1Cl`, the inhibition is 3% (inactive).

In the case of `COC(=O)C1C(=O)C2=C(CC1C)NC(=O)CC2c1ccccc1` (stereo not given), the inhibition is 0% (inactive).

As for `Cc1sc2nc(CN3CCN(S(=O)(=O)c4cccc5nonc45)CC3)[nH]c(=O)c2c1C`, the inhibition was 0% (inactive).

Turning to `O=C(CCN1C(=O)C2C3C=CC(C3)C2C1=O)NC1CCCc2ccccc21` (stereo not given), the inhibition is 1% (inactive).

Consider `NC(N)=NC(N)=NCCc1ccccc1`, for which the inhibition is 4% (inactive).

`O=C(C1CCCN(S(=O)(=O)c2ccc(Br)s2)C1)N1CCCCCC1` (stereo not given): the inhibition was 0% (inactive).

Regarding `Cc1nc2nc(SCC(=O)NCc3ccco3)nn2c(C)c1Cc1ccccc1`, the inhibition is 0% (inactive).

For `CCc1ccccc1N=C1SCC(=O)N1C`, the inhibition was 0% (inactive).

`COc1ccc(N(CC(=O)Nc2ccc(F)c(Cl)c2)S(=O)(=O)c2c(C)noc2C)cc1`: the inhibition is 11% (inactive).

With `O=C(O)c1ccc(-n2nnnc2Oc2ccccc2C(=O)N2CCOCC2)cc1`, the inhibition was 4% (inactive).

In the case of `CN1C(=O)C2(NCCc3c2[nH]c2ccccc32)c2ccccc21` (stereo not given), the inhibition is 1% (inactive).

Turning to `COc1ccc(NC(=O)CSc2nnc(-c3ccccc3C)n2C)cc1`, the inhibition is 0% (inactive).

Turning to `COc1ccc(C2/C(=C(/O)c3ccccc3)C(=O)C(=O)N2c2ncccn2)cc1OC` (stereo not given), the inhibition was 2% (inactive).

For the compound `COC(=O)c1ccccc1NC(=O)C1CC=CCC1C(=O)O` (stereo not given), the inhibition is 0% (inactive).

As to `COc1cc(C2NC(=O)NC(C)=C2C(=O)OCC2CCCO2)ccc1O` (stereo not given), the inhibition is 0% (inactive).

Consider `Cc1ccc(-c2cc(C(F)(F)F)n3ncc(C(=O)O)c3n2)cc1`, for which the inhibition was 5% (inactive).

`COc1ccc(C(=O)NCCCCCC(=O)O)cc1OC`: the inhibition was 0% (inactive).

With `COc1ccc(OC)c(-n2nnnc2SCC(=O)NCc2ccc3c(c2)OCO3)c1`, the inhibition was 0% (inactive).

Consider `Cc1nc(CCNC(=O)c2ccccc2)cs1`, for which the inhibition was 0% (inactive).

For `CCOC(=O)c1nnn(-c2nonc2N)c1CN1CCc2ccccc2C1`, the inhibition is 2% (inactive).

Consider `Cc1ccccc1-c1nc(CN2CCC(C(=O)N3CCC(C(N)=O)CC3)CC2)c(C)o1`, for which the inhibition was 0% (inactive).

Consider `O=C(Nc1nonc1NC(=O)C1CCCCC1)C1CCCCC1`, for which the inhibition is 0% (inactive).

For `Cc1ccc(C2c3c(oc4ccccc4c3=O)C(=O)N2c2nnc(C(C)C)s2)o1` (stereo not given), the inhibition is 7% (inactive).

For the compound `CCOc1ccc(OCc2cccc(C(=O)O)c2)cc1`, the inhibition is 6% (inactive).

Consider `CN(CC(=O)N1CCN(c2ccccn2)CC1)S(=O)(=O)c1ccc2ccccc2c1`, for which the inhibition is 0% (inactive).

Consider `Cc1c(C(=O)O)oc2ccc(S(=O)(=O)NCc3ccccc3)cc12`, for which the inhibition was 0% (inactive).

`CCOC(=O)Cc1csc(NC(=O)CN(C)S(=O)(=O)c2ccc3c(c2)CCC(=O)N3)n1`: the inhibition was 0% (inactive).

As for `COc1ccc(C(C)=O)c(OC(=O)c2ccc(OC)c(OC)c2)c1`, the inhibition is 0% (inactive).

`O=C(Nc1nnc(CCN2CCCCC2)s1)C1CCCCC1`: the inhibition is 0% (inactive).

In the case of `CCCN1CC23C=CC(O2)C(C(=O)O)C3C1=O` (stereo not given), the inhibition is 0% (inactive).

With `COc1ccc(N2CCN(C(=O)CSc3ccccc3N)CC2)cc1`, the inhibition is 0% (inactive).

As for `Cc1c(C2Nc3ccccc3NC3=C2C(=O)CC(C)(C)C3)cnn1C` (stereo not given), the inhibition is 2% (inactive).

In the case of `Cc1cc(NC(=O)COc2cccc(C)c2C)no1`, the inhibition is 0% (inactive).

As to `COc1ccc(CCn2c(=N)c(C#N)cc3c(=O)n4ccccc4nc32)cc1`, the inhibition was 0% (inactive).

Turning to `COC(=O)c1ccc(C2CC(=O)Nc3cc(OC)c(OC)c(OC)c32)cc1` (stereo not given), the inhibition is 0% (inactive).

The values are drawn from PubChem BioAssay.
